Reference: PubChem BioAssay AID1159580 (chemical genetic matrix, 2015)
Several values for one entry are separate records, joined by “and”; a condition that tells them apart may be missing. Identical values can stand only once. Among all 5,500 compounds or so, about 2,000 (36%) were called active. Not shown: some 18% with an inconclusive outcome. Cut-off read from the data, not from the text of the source: active = normalized growth mostly below about 0.91 (no sharp cut-off); inconclusive = no clear call, values can overlap the other calls; inactive = mostly above about 0.92. Some of the results follow.

Assay: chemical genetic growth profiling, strain panel (AID 1159580);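 note: tested at 20 µM; growth read once vehicle control cultures reached saturation at 30 °C; 1 = growth at the plate median or of vehicle wells; lower values mean less growth of the strain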
Settings: S. cerevisiae deletion strains, growth OD

Measured: normalized growth

N=C(N)N
inactive: locus YAL013W, strain DEP1, active compounds read low 1.01 | locus YAL021C, strain ccr4, active compounds read low 0.995 | locus YAL026C, strain drs2, active compounds read low 0.994 | locus YAL030W, strain snc1, active compounds read low 0.993 | locus YBL061C, strain skt5, active compounds read low 0.992 | locus YBR009C, strain hhf1, active compounds read low 1.01 | locus YBR021W, strain FUR4, active compounds read low 1.03 | locus YBR023C, strain chs3, active compounds read low 1.01 | locus YBR171W, strain sec66, active compounds read low 0.977 | locus YBR229C, strain ROT2, active compounds read low 0.999 | locus YBR231C, strain swc5, active compounds read low 0.98 | locus YBR279W, strain paf1, active compounds read low 0.993 | locus YCL011C, strain gbp2, active compounds read low 1.01 | locus YCL016C, strain dcc1, active compounds read low 1.01 | locus YCL029C, strain bik1, active compounds read low 0.963 | locus YCL061C, strain MRC1, active compounds read low 0.996 | locus YCL069W, strain vba3, active compounds read low 0.998 | locus YCR088W, strain abp1, active compounds read low 0.992 | locus YDL005C, strain med2, active compounds read low 0.987 | locus YDL035C, strain GPR1, active compounds read low 1.03 | locus YDL040C, strain nat1, active compounds read low 1 | locus YDL074C, strain BRE1, active compounds read low 1.01 | locus YDL101C, strain DUN1, active compounds read low 0.991 | locus YDL134C, strain PPH21, active compounds read low 1.01 | locus YDL185W, strain tfp1, active compounds read low 0.968 | locus YDL192W, strain arf1, active compounds read low 0.982 | locus YDR001C, strain nth1, active compounds read low 0.994 | locus YDR069C, strain doa4, active compounds read low 0.983 | locus YDR101C, strain arx1, active compounds read low 0.994 | locus YDR137W, strain rgp1, active compounds read low 1 | locus YDR150W, strain NUM1, active compounds read low 0.992 | locus YDR159W, strain sac3, active compounds read low 0.929 | locus YDR162C, strain NBP2, active compounds read low 0.996 | locus YDR195W, strain ref2 0.943 | locus YDR297W, strain sur2, active compounds read low 0.993 | locus YDR318W, strain mcm21, active compounds read low 0.981 | locus YDR334W, strain swr1, active compounds read low 0.992 | locus YDR335W, strain msn5, active compounds read low 1.06 | locus YDR388W, active compounds read low 0.972 | locus YDR392W, strain spt3, active compounds read low 0.875 | locus YDR502C, strain sam2, active compounds read low 0.999 | locus YEL003W, strain gim4, active compounds read low 0.992 | locus YEL037C, strain rad23, active compounds read low 0.998 | locus YEL061C, strain CIN8 (second series), active compounds read low 1 | locus YEL061C, strain CIN8, active compounds read low 0.996 | locus YER015W, strain faa2, active compounds read low 0.999 | locus YER016W, strain bim1, active compounds read low 0.997 | locus YER110C, active compounds read low 0.976 | locus YER111C, strain swi4, active compounds read low 0.998 | locus YER155C, strain BEM2 (second series), active compounds read low 0.976 | locus YER155C, strain BEM2, active compounds read low 1 | locus YER167W, strain BCK2, active compounds read low 1.02 | locus YFR010W, strain ubp6, active compounds read low 0.995 | locus YGL078C, strain dbp3, active compounds read low 1 | locus YGL086W, strain mad1, active compounds read low 1.01 | locus YGL167C, strain pmr1, active compounds read low 1 | locus YGL173C, strain kem1, active compounds read low 0.987 | locus YGL227W, strain vid30, active compounds read low 0.991 | locus YGL240W, strain doc1, active compounds read low 0.999 | locus YGL248W, strain PDE1, active compounds read low 1 | locus YGL253W, strain hxk2, active compounds read low 1 | locus YGR078C, strain PAC10, active compounds read low 0.997 | locus YGR135W, strain pre9, active compounds read low 1 | locus YGR229C, strain SMI1, active compounds read low 1.04 | locus YGR252W, strain gcn5, active compounds read low 1.13 | locus YHR013C, strain ard1, active compounds read low 1.01 | locus YHR027C, strain rpn1, active compounds read low 1.01 | locus YHR030C, strain SLT2, active compounds read low 1 and 1.05 | locus YHR079C, strain IRE1 (second series), active compounds read low 0.977 | locus YHR079C, strain IRE1, active compounds read low 1.03 | locus YHR094C, strain hxt1, active compounds read low 0.974 | locus YHR129C, strain ARP1, active compounds read low 0.992 | locus YHR142W, strain chs7, active compounds read low 1.02 | locus YHR200W, strain rpn10, active compounds read low 0.992 | locus YIL066C, strain RNR3, active compounds read low 0.994 | locus YIL073C, strain SPO22, active compounds read low 0.9 | locus YIL125W, strain kgd1, active compounds read low 0.991 | locus YIR030C, strain dcg1, active compounds read low 0.99 | locus YJL092W, strain hpr5, active compounds read low 0.999 | locus YJL095W, strain BCK1 (second series), active compounds read low 0.998 | locus YJL095W, strain BCK1, active compounds read low 0.993 and 1.05 | locus YJL115W, strain asf1, active compounds read low 0.99 | locus YJL129C, strain trk1, active compounds read low 0.985 | locus YJL134W, strain LCB3, active compounds read low 0.997 | locus YJL154C, strain vps35, active compounds read low 0.994 | locus YJL164C, strain tpk1, active compounds read low 1.01 | locus YJL166W, strain qcr8, active compounds read low 1.01 | locus YJL168C, strain set2, active compounds read low 0.975 | locus YJL187C, strain SWE1 (second series), active compounds read low 0.946 | locus YJL187C, strain SWE1, active compounds read low 0.993 | locus YJR043C, strain POL32, active compounds read low 0.999 | locus YJR066W, strain TOR1, active compounds read low 0.957
